Laboratory results from PubChem BioAssay AID1159580 (chemical genetic matrix, 2015).
The whole screen tested about 5,500 compounds, of which about 2,000 (36%) were called active. Roughly 18% stayed inconclusive and do not appear here. No stated cut-off is given here; in the data, active means normalized growth mostly below about 0.91 (no sharp cut-off); inconclusive means no clear call, values can overlap the other calls; inactive means mostly above about 0.92. The list shows a part of the results.

Test: chemical genetic growth profiling, strain panel (AID 1159580);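 further: tested at 20 µM; growth read once vehicle control cultures reached saturation at 30 °C; 1 = growth at the plate median or of vehicle wells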
Settings: growth OD
[1] = S. cerevisiae deletion strains, locus YHR030C, strain SLT2, stronger effect = lower value

Measured: normalized growth

CCC(COC(=O)c1cc(OC)c(OC)c(OC)c1)(c1ccccc1)N(C)C (configuration not stated)
inactive: S. cerevisiae deletion strains, locus YAL021C, strain ccr4, stronger effect = lower value 0.969 | S. cerevisiae deletion strains, locus YAL026C, strain drs2, stronger effect = lower value 0.994 | S. cerevisiae deletion strains, locus YAL030W, strain snc1, stronger effect = lower value 0.985 | S. cerevisiae deletion strains, locus YBL061C, strain skt5, stronger effect = lower value 0.993 | S. cerevisiae deletion strains, locus YBR009C, strain hhf1, stronger effect = lower value 1.01 | S. cerevisiae deletion strains, locus YBR023C, strain chs3, stronger effect = lower value 0.98 | S. cerevisiae deletion strains, locus YBR171W, strain sec66, stronger effect = lower value 0.961 | S. cerevisiae deletion strains, locus YBR231C, strain swc5, stronger effect = lower value 0.985 | S. cerevisiae deletion strains, locus YBR279W, strain paf1, stronger effect = lower value 0.975 | S. cerevisiae deletion strains, locus YCL011C, strain gbp2, stronger effect = lower value 0.969 | S. cerevisiae deletion strains, locus YCL016C, strain dcc1, stronger effect = lower value 0.99 | S. cerevisiae deletion strains, locus YCL061C, strain MRC1, stronger effect = lower value 0.987 | S. cerevisiae deletion strains, locus YCL069W, strain vba3, stronger effect = lower value 0.988 | S. cerevisiae deletion strains, locus YCR088W, strain abp1, stronger effect = lower value 0.979 | S. cerevisiae deletion strains, locus YDL005C, strain med2, stronger effect = lower value 0.977 | S. cerevisiae deletion strains, locus YDL040C, strain nat1, stronger effect = lower value 0.978 | S. cerevisiae deletion strains, locus YDR001C, strain nth1, stronger effect = lower value 0.974 | S. cerevisiae deletion strains, locus YDR069C, strain doa4, stronger effect = lower value 0.992 | S. cerevisiae deletion strains, locus YDR137W, strain rgp1, stronger effect = lower value 0.925 | S. cerevisiae deletion strains, locus YDR159W, strain sac3, stronger effect = lower value 0.986 | S. cerevisiae deletion strains, locus YDR195W, strain ref2 0.984 | S. cerevisiae deletion strains, locus YDR297W, strain sur2, stronger effect = lower value 0.971 | S. cerevisiae deletion strains, locus YDR334W, strain swr1, stronger effect = lower value 0.938 | S. cerevisiae deletion strains, locus YDR335W, strain msn5, stronger effect = lower value 0.969 | S. cerevisiae deletion strains, locus YDR392W, strain spt3, stronger effect = lower value 0.753 | S. cerevisiae deletion strains, locus YEL003W, strain gim4, stronger effect = lower value 0.967 | S. cerevisiae deletion strains, locus YEL037C, strain rad23, stronger effect = lower value 0.983 | S. cerevisiae deletion strains, locus YEL061C, strain CIN8 (second series), stronger effect = lower value 0.985 | S. cerevisiae deletion strains, locus YER015W, strain faa2, stronger effect = lower value 0.986 | S. cerevisiae deletion strains, locus YER016W, strain bim1, stronger effect = lower value 0.983 | S. cerevisiae deletion strains, locus YER111C, strain swi4, stronger effect = lower value 0.983 | S. cerevisiae deletion strains, locus YER155C, strain BEM2 (second series), stronger effect = lower value 0.97 | S. cerevisiae deletion strains, locus YFR010W, strain ubp6, stronger effect = lower value 0.984 | S. cerevisiae deletion strains, locus YGL167C, strain pmr1, stronger effect = lower value 0.976 | S. cerevisiae deletion strains, locus YGL173C, strain kem1, stronger effect = lower value 0.985 | S. cerevisiae deletion strains, locus YGL227W, strain vid30, stronger effect = lower value 0.99 | S. cerevisiae deletion strains, locus YGL240W, strain doc1, stronger effect = lower value 0.972 | S. cerevisiae deletion strains, locus YGL253W, strain hxk2, stronger effect = lower value 0.994 | S. cerevisiae deletion strains, locus YHR013C, strain ard1, stronger effect = lower value 0.937 | S. cerevisiae deletion strains, locus YHR027C, strain rpn1, stronger effect = lower value 0.969 | [1] 0.976 | S. cerevisiae deletion strains, locus YHR079C, strain IRE1, stronger effect = lower value 0.985 | S. cerevisiae deletion strains, locus YHR142W, strain chs7, stronger effect = lower value 0.952 | S. cerevisiae deletion strains, locus YJL092W, strain hpr5, stronger effect = lower value 0.973 | S. cerevisiae deletion strains, locus YJL095W, strain BCK1 (second series), stronger effect = lower value 0.981 | S. cerevisiae deletion strains, locus YJL095W, strain BCK1, stronger effect = lower value 0.98 | S. cerevisiae deletion strains, locus YJL115W, strain asf1, stronger effect = lower value 0.957 | S. cerevisiae deletion strains, locus YJL129C, strain trk1, stronger effect = lower value 0.938 | S. cerevisiae deletion strains, locus YJL154C, strain vps35, stronger effect = lower value 0.979 | S. cerevisiae deletion strains, locus YJL164C, strain tpk1, stronger effect = lower value 0.966 | S. cerevisiae deletion strains, locus YJL166W, strain qcr8, stronger effect = lower value 0.969 | S. cerevisiae deletion strains, locus YJL187C, strain SWE1, stronger effect = lower value 0.988 | S. cerevisiae deletion strains, locus YJR066W, strain TOR1, stronger effect = lower value 0.924 | S. cerevisiae deletion strains, locus YKL160W, strain elf1, stronger effect = lower value 0.959 | S. cerevisiae deletion strains, locus YKR026C, strain gcn3, stronger effect = lower value 0.983 | S. cerevisiae deletion strains, locus YKR091W, strain srl3, stronger effect = lower value 0.976 | S. cerevisiae deletion strains, locus YLL001W, strain dnm1, stronger effect = lower value 0.985 | S. cerevisiae deletion strains, locus YLL026W, stronger effect = lower value 0.975 | S. cerevisiae deletion strains, locus YLL041C, strain sdh2, stronger effect = lower value 0.964 | S. cerevisiae deletion strains, locus YLR027C, strain aat2, stronger effect = lower value 0.974 | S. cerevisiae deletion strains, locus YLR113W, strain HOG1, stronger effect = lower value 0.995 | S. cerevisiae deletion strains, locus YLR221C, strain rsa3, stronger effect = lower value 0.951 | S. cerevisiae deletion strains, locus YLR258W, strain gsy2, stronger effect = lower value 0.991 | S. cerevisiae deletion strains, locus YLR262C, strain YPT6 (second series), stronger effect = lower value 0.933 | S. cerevisiae deletion strains, locus YLR320W, strain mms22, stronger effect = lower value 0.942 | S. cerevisiae deletion strains, locus YLR342W, strain FKS1, stronger effect = lower value 0.983 | S. cerevisiae deletion strains, locus YLR357W, strain rsc2, stronger effect = lower value 0.966 | S. cerevisiae deletion strains, locus YLR370C, strain arc18, stronger effect = lower value 0.997 | S. cerevisiae deletion strains, locus YLR384C, strain iki3, stronger effect = lower value 0.976 | S. cerevisiae deletion strains, locus YML120C, strain ndi1, stronger effect = lower value 0.957 | S. cerevisiae deletion strains, locus YMR058W, strain fet3, stronger effect = lower value 0.979 | S. cerevisiae deletion strains, locus YMR125W, strain sto1, stronger effect = lower value 0.97 | S. cerevisiae deletion strains, locus YMR129W, stronger effect = lower value 0.978 | S. cerevisiae deletion strains, locus YMR205C, strain PFK2, stronger effect = lower value 1.02 | S. cerevisiae deletion strains, locus YMR231W, strain pep5, stronger effect = lower value 0.999 | S. cerevisiae deletion strains, locus YNL071W, strain lat1, stronger effect = lower value 0.921 | S. cerevisiae deletion strains, locus YNL183C, strain NPR1, stronger effect = lower value 0.939 | S. cerevisiae deletion strains, locus YNL209W, strain ssb2, stronger effect = lower value 0.98 | S. cerevisiae deletion strains, locus YNL248C, strain rpa49, stronger effect = lower value 0.945 | S. cerevisiae deletion strains, locus YNL322C, strain KRE1 (second series), stronger effect = lower value 0.972 | S. cerevisiae deletion strains, locus YNR049C, strain mso1, stronger effect = lower value 0.973 | S. cerevisiae deletion strains, locus YOR001W, strain rrp6, stronger effect = lower value 0.913 | S. cerevisiae deletion strains, locus YOR070C, strain gyp1, stronger effect = lower value 0.978 | S. cerevisiae deletion strains, locus YOR080W, strain dia2, stronger effect = lower value 0.977 | S. cerevisiae deletion strains, locus YOR083W, strain WHI5, stronger effect = lower value 0.952 | S. cerevisiae deletion strains, locus YOR106W, strain vam3, stronger effect = lower value 0.957 | S. cerevisiae deletion strains, locus YOR231W, strain MKK1, stronger effect = lower value 0.988 | S. cerevisiae deletion strains, locus YOR265W, strain rbl2, stronger effect = lower value 0.976 | S. cerevisiae deletion strains, locus YOR270C, strain vph1, stronger effect = lower value 0.955 | S. cerevisiae deletion strains, locus YOR290C, strain snf2, stronger effect = lower value 0.925 | S. cerevisiae deletion strains, locus YPL051W, strain arl3, stronger effect = lower value 0.954 | S. cerevisiae deletion strains, locus YPL078C, strain atp4, stronger effect = lower value 0.946 | S. cerevisiae deletion strains, locus YPL106C, strain sse1, stronger effect = lower value 0.941 | S. cerevisiae deletion strains, locus YPL240C, strain hsp82, stronger effect = lower value 0.961 | S. cerevisiae deletion strains, locus YPL256C, strain CLN2, stronger effect = lower value 0.966

COC(=O)c1cc(OC)c(OC)cc1NS(=O)(=O)c1ccc(C)cc1
inactive: S. cerevisiae deletion strains, locus YAL013W, strain DEP1, stronger effect = lower value 1.01 | S. cerevisiae deletion strains, locus YBR229C, strain ROT2, stronger effect = lower value 0.996 | S. cerevisiae deletion strains, locus YDL101C, strain DUN1, stronger effect = lower value 0.994 | S. cerevisiae deletion strains, locus YDR150W, strain NUM1, stronger effect = lower value 0.933 | S. cerevisiae deletion strains, locus YEL061C, strain CIN8, stronger effect = lower value 1.01 | S. cerevisiae deletion strains, locus YGR078C, strain PAC10, stronger effect = lower value 0.989 | [1] 0.959 | S. cerevisiae deletion strains, locus YHR087W, strain rtc3, stronger effect = lower value 1 | S. cerevisiae deletion strains, locus YJR043C, strain POL32, stronger effect = lower value 0.985 | S. cerevisiae deletion strains, locus YJR075W, strain HOC1, stronger effect = lower value 0.991 | S. cerevisiae deletion strains, locus YKL190W, strain CNB1, stronger effect = lower value 1 | S. cerevisiae deletion strains, locus YLR039C, strain RIC1, stronger effect = lower value 0.961 | S. cerevisiae deletion strains, locus YLR058C, strain SHM2 (second series), stronger effect = lower value 1.01 | S. cerevisiae deletion strains, locus YLR085C, strain ARP6, stronger effect = lower value 1.03 | S. cerevisiae deletion strains, locus YLR262C, strain YPT6, stronger effect = lower value 0.891 | S. cerevisiae deletion strains, locus YML094W, strain GIM5, stronger effect = lower value 1.03 | S. cerevisiae deletion strains, locus YMR219W, strain ESC1, stronger effect = lower value 1 | S. cerevisiae deletion strains, locus YMR263W, strain SAP30, stronger effect = lower value 0.971 | S. cerevisiae deletion strains, locus YMR307W, strain GAS1, stronger effect = lower value 0.959 | S. cerevisiae deletion strains, locus YNL153C, strain GIM3, stronger effect = lower value 0.987 | S. cerevisiae deletion strains, locus YNL298W, strain CLA4 (second series), stronger effect = lower value 0.962 | S. cerevisiae deletion strains, locus YNL322C, strain KRE1, stronger effect = lower value 1 | S. cerevisiae deletion strains, locus YNR030W, strain Alg12, stronger effect = lower value 0.996 | S. cerevisiae deletion strains, locus YPL055C, strain LGE1, stronger effect = lower value 0.894 | S. cerevisiae deletion strains, locus YPL241C, strain CIN2, stronger effect = lower value 1.01 | S. cerevisiae deletion strains, locus YPR135W, strain CTF4, stronger effect = lower value 0.93 | S. cerevisiae strains, strain wild type, stronger effect = lower value 0.99
